The entries come from a sample that favours hits as a whole.
Methyltransferases = Primary Screen for Target Class Profiling of Small Molecule Inhibitors of Methyltransferases; purified enzyme, MTase-Glo SAH luminescence; active compounds read low; calls only at 40 µM; 25,000 compounds, 3.9% hits; AID 1745853, 2022; call rule not given here
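Each enzyme was reacted with SAM and its substrate, with compounds tested once at 40 uM; SAH formed was read by MTase-Glo luminescence.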
An asterisk follows results filed as active; i = inactive; + = active, no number. % is scaled to controls: 0 for no effect and ±100 for the full control effect.

SMILES	Methyltransferases
CS(=O)(=O)c1cccc(CNc2nc(Nc3ccc4c(c3)CCC(=O)N4)ncc2C(F)(F)F)c1	+
COc1cccc(CN2C(=O)c3cc4oc(C)cc4n3CC2(C)C(=O)NC2CCCCCC2)c1OC (stereo unspecified)	i
CCOc1ccccc1CN1C(=O)c2cc3ccccc3n2CC1(C)C(=O)NCc1ccccc1 (stereo unspecified)	i
COC(=O)c1ncn2c1C(=O)N(Cc1cccnc1)C(C)(C(=O)NCc1ccccc1OC)C2 (stereo unspecified)	i
COc1ccc(-c2nnc(-c3ccc(OC)c(S(=O)(=O)N4CCCCC4)c3)o2)cc1OC	i
CSc1ccc(CCN2C(=O)CSc3c(c4ccccc4n3C)C2C(=O)NCc2ccccc2)cc1 (stereo unspecified)	i
Cc1cccc(S(=O)(=O)N2CCCC(Cn3cc(CO)nn3)C2)c1 (stereo unspecified)	i
O=C(NCCc1ccccn1)c1cccnc1OC1CCNCC1	i
COc1cc2c(CCNC(C)=O)c[nH]c2cc1O	+
CC(C)S(=O)(=O)N[C@H]1CCOC[C@@H]1c1ccc(-c2ccc(C#N)s2)cc1	i
Cc1ccc(-c2n[nH]n3c2nc(=O)c2ccc(C(=O)NCCc4ccccc4)cc23)cc1	i
Cc1cccc(NC(=O)N2Cc3c(sc4c3CCCC4)-n3cccc3C2c2cccc(F)c2)c1 (stereo unspecified)	i
COCCCN1C(=O)c2nc3ccccc3n2CC1(C)C(=O)NC1CCCCC1C (stereo unspecified)	i
CNc1nc(Nc2ccc(C(=O)N3CCOCC3)cc2OC)nc2[nH]cc(Cl)c12	i
COc1cccc(NC(=O)Cn2c(=O)oc3cc(S(=O)(=O)N4CCCCC4C)ccc32)c1 (stereo unspecified)	+
CC(=O)Nc1c2n(c3ccc(F)cc13)CC(C)(C(=O)NCCC(C)C)N(Cc1ccccc1C)C2=O (stereo unspecified)	i
Cc1ccc(C(=O)NCCn2c(C)cnc2C)s1	i
Cc1cc(C)cc(N2C(=O)c3cc4occc4n3CC2(C)C(=O)NC2CCCCCCC2)c1 (stereo unspecified)	i
CC1=C2C[C@@]3(C)C(CCC[C@@H]3C)C(O)C2OC1=O (stereo partly specified)	i
CCC(C)NC(=O)c1ccc2c(=O)n(C)c3nn(CC(=O)c4ccccc4)c(=O)n3c2c1 (stereo unspecified)	i
CCCCNC(=O)c1cc2n(n1)CC(C)(C(=O)NC1CCCCC1)N(C)C2=O (stereo unspecified)	i
O=C(CCCc1nnc2n3nc(-c4ccccc4)nc3c3ccccc3n12)N1CCN(C2CCCCC2)CC1	i
CC(O)CN1CC2(CCC1=O)CCN(C(=O)c1ccnn1C)CC2 (stereo unspecified)	i
CCCn1c(=O)c2ccc(C(=O)NC(C)C)cc2n2c(=O)n(Cc3ccc(F)cc3Cl)nc12	i
O=C(c1ccccc1)N1CCCC2(CC(c3ccccc3)=NO2)C1 (stereo unspecified)	i
SMILES	Methyltransferases
Cc1ccc(CCNC(=O)c2cc3n(n2)CC(C)(C(=O)NCc2ccccc2)N(C)C3=O)cc1 (stereo unspecified)	i
Cc1ccc2c(c1)C=Cc1cc(C)ccc1C2c1cn(Cc2ccc(C(=O)Nc3nn[nH]n3)o2)c(=O)[nH]c1=S	+
CC1CCC(NC(=O)CCn2ccc3cc(S(=O)(=O)N4CCC(C)CC4)ccc32)CC1 (stereo unspecified)	i
COc1ccccc1N1CCN(c2ncnc3n[nH]c(Br)c23)CC1	+
C[C@@H]1O[C@@H](O[C@H]2[C@H](O[C@H]3[C@H](O[C@H]4CC[C@@]5(C)C(CC[C@]6(C)C5CC=C5[C@@H]7CC(C)(C)C[C@@H](O)[C@]7(C)CC[C@]56C)[C@@]4(C)CO)O[C@H](C(=O)O)[C@@H](O)[C@@H]3O)O[C@H](CO)[C@H](O)[C@@H]2O)[C@H](O)[C@H](O)[C@H]1O (stereo partly specified)	i
CSc1ccc(CCN2C(=O)c3ccc(-c4ccco4)n3CC2(C)C(=O)NC2CCCCC2)cc1 (stereo unspecified)	i
O=C(NCCc1nc2cccnc2n1-c1ccccc1)c1cccnc1	i
Cn1c(=O)c2ccc(C(=O)NC3CCCC3)cc2n2c(=O)n(CC(=O)Nc3ccc(F)cc3)nc12	i
Cc1ccc2nc(NC(=O)CSc3nc4c(c(=O)n3-c3ccc(F)cc3)SCC4)sc2c1	i
COc1c(O)cc2c(c1O)C(=O)O[C@H](C)[C@H]2O	+
CCOc1ccccc1CN1C(=O)c2cc3ccc(OC)cc3n2CC1(C)C(=O)NC1CCCC1 (stereo unspecified)	i
S=c1ssc2c1CCC2	+
Cc1ccc(-c2ccccc2CN2CCN(C(=O)c3ccc(C(F)(F)F)cc3)CC2)cc1Cl	i
CCOCCOC1CCN(C(=O)c2cnccn2)CC1	i
Nc1nonc1-c1nc2cnccc2n1C1CCCCC1	+
CCN1CC(c2nc(-c3ccc4nc[nH]c4c3)no2)CCC1=O (stereo unspecified)	i
CN1CCc2cc(NC(=O)Nc3cccnc3)ccc21	i
CN(CCN1CCCCCC1)C(=O)c1cc(COc2ccccc2)[nH]n1	i
C=CC(=O)N1CCN(C(=O)CNc2cc(-c3ccccc3Cl)c(Cl)cc2OC)CC1	i

Compound activity from PubChem.
